Experimental findings from PubChem BioAssay (NCATS) are described below.

Assay [1] deals with Cytochrome P450 2C9 (Homo sapiens) (UniProt P11712). The assay can be described thus: qHTS Assay for Inhibitors and Substrates of Cytochrome P450 2C9 (AID 883). Also: % is scaled to controls: 0 for no effect and ±100 for the full control effect; nearly all actives have a fitted effect of over 60% in size. The method, boiled down:
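Signal: luciferase luminescence reporting luciferin produced by CYP2C9. Conditions: 10nM enzyme, Luciferin-H 100uM at KM, 25mM KPO4, 37C, 60 min NADPH-driven reaction. Reference: 57uM sulphaphenazole as 100% inhibition.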
(Quantitative high-throughput screening tests each substance at several concentrations.)

For assay [2], the target named is Cytochrome P450 3A4 (Homo sapiens) (UniProt P08684). The experiment in a line: qHTS Assay for Activators of Cytochrome P450 3A4 (AID 885). Also: nearly all actives have a fitted effect of over 65% in size. The method, boiled down:
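Human CYP3A4 dealkylates Luciferin-PPXE to luciferin, which luciferase detection converts to light. Substrate was at its KM (25uM), buffer 200mM KPO4, reaction 60 min at RT.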

Assay [3] deals with Cytochrome P450 2D6 (Homo sapiens) (UniProt P10635). The assay can be described thus: qHTS Assay for Inhibitors and Substrates of Cytochrome P450 2D6 (AID 891).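 Also: luciferin methyl ether substrate demethylated by CYP2D6 with NADPH regeneration; % is scaled to controls: 0 for no effect and ±100 for the full control effect; nearly all actives have a fitted effect of over 60% in size.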 In short, it runs like this:
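Luminescent read-out of luciferin formed by 5 nM human CYP2D6 demethylating 30 uM Luciferin-ME EGE (Km level) over 60 min at room temperature after NADPH regeneration addition. Data normalized to full inhibition by 1.43 uM quinidine.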

The target of assay [4] is Cytochrome P450 2C19 (Homo sapiens) (UniProt P33261). The experiment in a line: qHTS Assay for Inhibitors and Substrates of Cytochrome P450 2C19 (AID 899). Also: nearly all actives have a fitted effect of over 60% in size. Also: potency is read from the fitted curve at half-maximal effect. In short, it runs like this:
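Signal comes from luciferase acting on luciferin released by CYP2C19-mediated hydroxylation of Luciferin-H EGE, 10uM (KM). Assay mix: 5nM enzyme, 50mM KPO4; 60 min at 37C with NADPH regeneration. Data normalized against 57uM ketoconazole.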

Values without a mark were called inactive. Records with an inconclusive call do not appear. Active and inactive are the calls of the source. Calls follow the shape of the dose curve; as a rule, active = well fitted curve in the direction sought with a large enough effect; inconclusive = small, poorly fitted or top-dose-only effect, or another doubt; inactive = no such curve, though single readings can be large; an effect the other way counts as inactive or inconclusive.

Chain of Cytochrome P450 2C9 (Homo sapiens) (P11712 whole entry, looked up): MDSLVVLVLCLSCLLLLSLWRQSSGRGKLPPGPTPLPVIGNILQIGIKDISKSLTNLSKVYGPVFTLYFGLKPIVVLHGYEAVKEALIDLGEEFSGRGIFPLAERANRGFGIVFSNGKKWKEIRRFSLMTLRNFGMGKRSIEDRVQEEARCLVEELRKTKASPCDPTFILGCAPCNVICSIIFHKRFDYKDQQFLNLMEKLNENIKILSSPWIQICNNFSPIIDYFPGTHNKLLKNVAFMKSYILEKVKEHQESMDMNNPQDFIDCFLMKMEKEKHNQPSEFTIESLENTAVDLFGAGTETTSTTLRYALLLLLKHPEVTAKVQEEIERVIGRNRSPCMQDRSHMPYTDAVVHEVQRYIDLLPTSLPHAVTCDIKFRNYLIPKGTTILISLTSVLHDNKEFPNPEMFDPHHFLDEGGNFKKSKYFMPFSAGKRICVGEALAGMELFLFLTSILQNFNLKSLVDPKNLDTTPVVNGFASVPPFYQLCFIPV
Chain of Cytochrome P450 2D6 (Homo sapiens) (P10635 whole entry, looked up): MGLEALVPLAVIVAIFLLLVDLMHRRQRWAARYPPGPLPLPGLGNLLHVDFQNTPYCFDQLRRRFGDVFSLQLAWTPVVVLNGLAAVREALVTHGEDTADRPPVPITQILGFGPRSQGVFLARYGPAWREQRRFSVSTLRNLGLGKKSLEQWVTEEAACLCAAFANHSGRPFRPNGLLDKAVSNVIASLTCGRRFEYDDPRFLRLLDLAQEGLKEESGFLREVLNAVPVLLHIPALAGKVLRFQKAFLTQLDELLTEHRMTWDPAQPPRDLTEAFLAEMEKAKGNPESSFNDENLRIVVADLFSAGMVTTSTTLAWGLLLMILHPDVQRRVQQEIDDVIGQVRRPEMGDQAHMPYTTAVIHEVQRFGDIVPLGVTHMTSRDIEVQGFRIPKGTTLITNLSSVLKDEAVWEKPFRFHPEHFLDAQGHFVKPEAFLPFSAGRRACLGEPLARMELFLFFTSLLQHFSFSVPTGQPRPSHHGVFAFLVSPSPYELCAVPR
Chain of Cytochrome P450 2C19 (Homo sapiens) (P33261 whole entry, looked up): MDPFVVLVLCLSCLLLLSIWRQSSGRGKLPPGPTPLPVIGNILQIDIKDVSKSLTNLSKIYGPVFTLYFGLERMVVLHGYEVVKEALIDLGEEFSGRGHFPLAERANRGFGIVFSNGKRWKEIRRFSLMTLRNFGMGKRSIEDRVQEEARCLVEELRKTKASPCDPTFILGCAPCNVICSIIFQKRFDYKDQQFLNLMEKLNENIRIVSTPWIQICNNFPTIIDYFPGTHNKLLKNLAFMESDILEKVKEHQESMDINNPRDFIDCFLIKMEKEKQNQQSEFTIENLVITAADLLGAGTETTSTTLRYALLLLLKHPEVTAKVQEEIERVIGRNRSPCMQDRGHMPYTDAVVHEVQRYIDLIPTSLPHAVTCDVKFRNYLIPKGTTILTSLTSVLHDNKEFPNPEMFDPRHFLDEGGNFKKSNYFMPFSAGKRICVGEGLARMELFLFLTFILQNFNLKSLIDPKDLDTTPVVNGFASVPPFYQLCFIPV
Chain of Cytochrome P450 3A4 (Homo sapiens) (P08684 whole entry, looked up): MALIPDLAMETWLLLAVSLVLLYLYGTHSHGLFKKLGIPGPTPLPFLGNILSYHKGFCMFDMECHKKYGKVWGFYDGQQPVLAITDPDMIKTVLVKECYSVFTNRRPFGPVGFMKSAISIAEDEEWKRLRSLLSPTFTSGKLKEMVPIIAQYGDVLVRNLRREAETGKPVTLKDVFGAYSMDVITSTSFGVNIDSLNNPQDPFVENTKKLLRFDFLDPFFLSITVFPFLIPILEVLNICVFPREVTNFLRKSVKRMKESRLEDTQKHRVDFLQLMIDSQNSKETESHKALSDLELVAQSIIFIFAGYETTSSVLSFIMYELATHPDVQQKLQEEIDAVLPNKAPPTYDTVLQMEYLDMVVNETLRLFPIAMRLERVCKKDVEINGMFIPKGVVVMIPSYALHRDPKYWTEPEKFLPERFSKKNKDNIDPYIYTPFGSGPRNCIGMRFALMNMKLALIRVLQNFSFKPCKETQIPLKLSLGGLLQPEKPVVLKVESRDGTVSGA

Turning to `CCN1C(C)=C(C(=O)OC)C(c2ccccc2)N2C(=O)[C@](O)(C(=O)OC)C(c3ccccc3)C(C(C)=O)=C12` (stereo partly drawn), the Potency entry in assay [1], in assay [3] and in assay [4] was “inactive” each time. Further, the activity change, positive = activation in assay [2] was -59.7% [at 11.4 µM].
On to `COc1cccc(C2C(C)CCC3C(=O)N(C)C(C(C)C)C(=O)N32)c1` (stereo not drawn), for which the Potency result in assay [1], in assay [3] and in assay [4] was “inactive” each time. Further, the activity change, positive = activation in assay [2] was -59.1% [at 11.4 µM].
Turning to `CC12C=C(/C=C/c3ccc(C(F)(F)F)cc3)C(C)(C1)C(c1ccc(C(F)(F)F)cc1)CC2=O` (stereo not drawn), the Potency entry in assay [1] and in assay [4] was “inactive” each time. In assay [2], the activity change, positive = activation is -39% [at 11.4 µM].
On to `COc1ccc(-c2ccccc2C2NC(C(=O)O)CCC2C)cc1` (stereo not drawn), for which the Potency entry in assay [1], in assay [3] and in assay [4] was “inactive” in each case. The activity change, positive = activation in assay [2] is -42% [at 11.4 µM].
In the case of `CCC(=O)CC(NC(=O)OC)c1ccccc1` (stereo not drawn), the Potency result in assay [1], in assay [3] and in assay [4] was “inactive” each time. In addition, the activity change, positive = activation in assay [2] is -34.8% [at 11.4 µM].
Turning to `C/C=C/C1Oc2ccc(OC)cc2N2C(=O)C(C)C(OCOC)C12` (stereo not drawn), the Potency result in assay [1], in assay [3] and in assay [4] was “inactive” in each case. Moreover, the activity change, positive = activation in assay [2] is -50.7% [at 11.4 µM].
As for `CC(C)=CCC/C(C)=C/C=C/C1=CC2(C)CC1(C)C(/C=C(\C)CCC=C(C)C)CC2=O` (stereo not drawn), the Potency entry in assay [1], in assay [3] and in assay [4] was “inactive” throughout.
In the case of `CCOC(=O)[C@]1(C(NC(=O)OC)c2ccccc2)CCCC1=O` (stereo partly drawn), the Potency result in assay [1] and in assay [3] was “inactive” in each case. Also, the activity change, positive = activation in assay [2] was -34% [at 11.4 µM]. For the same molecule, the Potency in assay [4] is 1260 nM (active).
With `CC1Cc2c(COc3ccccc3)nc3c(c2CO1)CN(CCOc1ccccc1)CC3` (stereo not drawn), the Potency result in assay [1], in assay [3] and in assay [4] was “inactive” each time. Further, the activity change, positive = activation in assay [2] was -42% [at 11.4 µM].
Consider `C/C=C/OC(=O)NC(c1cccc(C)c1)[C@@]1(C(=O)OCC)CCCC1=O` (stereo partly drawn), for which the Potency result in assay [1] and in assay [3] was “inactive” throughout. In addition, in assay [2], the activity change, positive = activation was -48.2% [at 11.4 µM]. In addition, the Potency in assay [4] is 1000 nM (active).
